Experimental findings from PubChem BioAssay (Tox21) are described below.

The nature of experiment [1]: qHTS assay to identify small molecule agonists of the hypoxia (HIF-1) signaling pathway - cell viability counter screen (AID 1224844; calls by dose curve; also: nearly all actives have a fitted effect of over 50% in size). As to conditions: HRE-bla ME-180 viability, CellTiter-Glo luminescence, 17 h; series mostly up to 76.8 µM. In outline: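 Cytotoxicity measured by CellTiter-Glo ATP luminescence in the wells also read for beta-lactamase signal. Cells were HRE-bla ME-180 (2,000/well, 0.5% dialyzed FBS), exposed to compounds for 17 h at 37C.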

A short description of experiment [2]: qHTS assay to identify small molecule agonists of the hypoxia (HIF-1) signaling pathway (AID 1224846; active = well fitted activation curve with a large enough effect in the signal ratio in the repeat runs, not every such curve was filed as active; the % refers to the signal ratio). As to conditions: HRE-bla ME-180 cells, beta-lactamase ratio, 17 h; series mostly up to 76.8 µM. The procedure, abridged: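 Compounds added to ME-180 cells carrying hypoxia-response-element beta-lactamase reporter (0.5% dialyzed FBS, 5 h preplating), 17 h at 37C; agonist activity detected by CCF4-AM B/G FRET read-out.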
(In general: Quantitative high-throughput screening tests each substance at several concentrations.)

Experiment [3] is described as follows: qHTS assay to identify small molecule agonists of H2AX - cell viability counter screen (AID 1224847; calls by dose curve; also: nearly all actives have a fitted effect of over 30% in size; also: potency is read from the fitted curve at half-maximal effect). As to conditions: CHO-K1 viability, CellTiter-Glo luminescence, 3 h; series mostly up to 154 µM. In outline:
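Compounds tested at 15 concentrations were incubated 3 hr at 37C with wild-type CHO-K1 cells; cellular ATP-based luminescence (CellTiter-Glo) indicated viability.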

The nature of experiment [4]: qHTS assay to identify small molecule antagonists of the estrogen related receptor (ERR) signaling pathway from Tox21 library (AID 1224848). Also: nearly all actives have a fitted effect of over 50% in size. As to conditions: ERR reporter cell line, luciferase antagonist mode, 18 h; series mostly up to 92.4 µM. The procedure, abridged:
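Compounds dissolved in DMSO are pin-transferred onto ERR reporter cells (2,000 per well) that have settled for 6 h at 37 C. Plates then incubate 18 h at 37 C before ONE-Glo luciferase reagent and a luminescence read 30 min later.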

The nature of experiment [5]: qHTS assay to identify small molecule agonists of the estrogen related receptor (ERR) signaling pathway from Tox21 library (AID 1224849; calls by dose curve; also: nearly all actives have a fitted effect of over 15% in size). The conditions noted are these: ERR reporter cell line, ONE-Glo luciferase, 18 h; at 92.4 µM (top of the series) unless noted. The procedure, abridged:
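Luminescent agonist read-out (One-Glo, 30-minute room-temperature incubation) following 18-hour compound treatment at 37 C of the ERR cell line, which had been plated 6 hours before dosing.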

Experiment [6] is described as follows: qHTS RealTime-Glo MT Cell Viability Assay in HepG2 cells - 24 hour (AID 1224867). Also: nearly all actives have a fitted effect of over 50% in size. As to conditions: RealTime-Glo luminescence; series mostly up to 76.8 µM. In outline:
(§1)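 Compound treatment began 5 h after plating HepG2 cells (600/well) with NanoLuc luciferase and prosubstrate. Plates stayed at 37 C for 40 h; luminescence was captured at six time points, 0 h through 40 h.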

Experiment [7] is described as follows: qHTS RealTime-Glo MT Cell Viability Assay in HEK293 cells - 32 hour (AID 1224868). Also: top concentration of the series differs between compounds; nearly all actives have a fitted effect of over 50% in size. The conditions noted are these: RealTime-Glo luminescence; series mostly up to 76.8 µM. The procedure, abridged:
(§2)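 Quantitative high-throughput screen of the Tox21 10K library in HEK293: cells and RealTime-Glo reagents plated together, compound added at 5 h, luminescence monitored through 40 h at 37 C.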

The nature of experiment [8]: A CellTox Green Cytotoxicity Assay to monitor cytotoxicity in HEK293 cells - 0 hour (AID 1224869). Also: nearly all actives have a fitted effect of over 50% in size. The conditions noted are these: CellTox Green fluorescence; series mostly up to 76.8 µM. The procedure, abridged: (§3)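 Fluorescence from a DNA-binding dye excluded by viable cells was measured repeatedly in the same HEK293 wells (600 cells/well) during continuous compound exposure at 37 C. Each assay gives one read point: 0, 8, 16, 24, 32 or 40 h.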

Experiment [9] in a line: qHTS RealTime-Glo MT Cell Viability Assay in HepG2 cells - 40 hour (AID 1224870). Also: nearly all actives have a fitted effect of over 50% in size. The conditions noted are these: RealTime-Glo luminescence; series mostly up to 76.8 µM. In outline: (§4)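 HepG2 cells (600/well) mixed with RealTime-Glo MT reagent, settled 5 h at 37 C/5% CO2 before compound addition. Nonlytic NanoLuc luminescence from viable-cell prosubstrate reduction read repeatedly during 40 h treatment at 37 C.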

Experiment [10] is described as follows: A CellTox Green Cytotoxicity Assay to monitor cytotoxicity in HEK293 cells - 40 hour (AID 1224871). Also: nearly all actives have a fitted effect of over 45% in size. The conditions noted are these: CellTox Green fluorescence; series mostly up to 76.8 µM. The procedure, abridged:
as §3

Experiment [11] is described as follows: qHTS RealTime-Glo MT Cell Viability Assay in HEK293 cells - 16 hour (AID 1224872). As to conditions: RealTime-Glo luminescence; series mostly up to 76.8 µM. In outline:
as §2

Experiment [12] in a line: qHTS RealTime-Glo MT Cell Viability Assay in HepG2 cells - 8 hour (AID 1224873). Also: nearly all actives have a fitted effect of over 55% in size. The conditions noted are these: RealTime-Glo luminescence; series mostly up to 76.8 µM. The procedure, abridged:
as §4

Experiment [13] in a line: qHTS RealTime-Glo MT Cell Viability Assay in HEK293 cells - 40 hour (AID 1224874). Also: nearly all actives have a fitted effect of over 50% in size. As to conditions: RealTime-Glo luminescence; max response: stronger effect = lower value. The procedure, abridged:
(§5)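 Luminescence, which tracks viable cell number through reduction of the prosubstrate to a NanoLuc substrate, was read over continuous 37 C culture. Cells (600/well) were premixed with reagent and rested 5 h before 23 nL of compound in DMSO was pinned.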

Experiment [14] is described as follows: A CellTox Green Cytotoxicity Assay to monitor cytotoxicity in HepG2 cells - 16 hour (AID 1224876). Also: nearly all actives have a fitted effect of over 45% in size. As to conditions: CellTox Green fluorescence; series mostly up to 76.8 µM. The procedure, abridged: (§6)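 Real-time cytotoxicity: fluorescence of a cell-impermeant cyanine dye binding DNA of dead HepG2 cells, measured repeatedly (0–40 h) during compound exposure at 37 C. Cells seeded 600/well with reagent, dosed after 5 h.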

Experiment [15] in a line: qHTS RealTime-Glo MT Cell Viability Assay in HepG2 cells - 32 hour (AID 1224877). Also: nearly all actives have a fitted effect of over 55% in size. The conditions noted are these: RealTime-Glo luminescence; series mostly up to 76.8 µM. In outline:
as §1

Experiment [16] is described as follows: A CellTox Green Cytotoxicity Assay to monitor cytotoxicity in HepG2 cells - 24 hour (AID 1224878). Also: nearly all actives have a fitted effect of over 45% in size. As to conditions: CellTox Green fluorescence; series mostly up to 76.8 µM. The procedure, abridged:
as §6

Experiment [17] is described as follows: A CellTox Green Cytotoxicity Assay to monitor cytotoxicity in HepG2 cells - 40 hour (AID 1224879). Also: nearly all actives have a fitted effect of over 40% in size. The conditions noted are these: CellTox Green fluorescence; series mostly up to 76.8 µM. The procedure, abridged: as §6
Experiment [18] can be described thus: qHTS RealTime-Glo MT Cell Viability Assay in HEK293 cells - 0 hour (AID 1224880). Also: top concentration of the series differs between compounds; nearly all actives have a fitted effect of over 45% in size. The conditions noted are these: RealTime-Glo luminescence; series mostly up to 76.8 µM. The procedure, abridged: as §5
The nature of experiment [19]: A CellTox Green Cytotoxicity Assay to monitor cytotoxicity in HEK293 cells - 24 hour (AID 1224875). Also: nearly all actives have a fitted effect of over 45% in size. As to conditions: CellTox Green fluorescence; series mostly up to 76.8 µM. In outline:
as §3

A short description of experiment [20]: qHTS assay to identify small molecule agonists of H2AX (AID 1224845; active = well fitted activation curve with a large enough effect in the signal ratio in the repeat runs, not every such curve was filed as active; the % refers to the signal ratio). As to conditions: CHO-K1 phospho-H2AX Ser139 HTRF, 3 h; series mostly up to 154 µM. The procedure, abridged: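 Wild-type CHO-K1 cells, plated overnight, exposed 3hr at 37C to 15 concentrations (0.76% DMSO final). Lysed, then HTRF anti-pH2AX (S139) cryptate and anti-H2AX-d2 antibodies, 24 hr room temperature; 665/620 nm emission read.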

Molecules are shown by their SMILES. A number with no mark means an inactive call. Records with an inconclusive call do not appear. Activity calls are given as the source filed them. Unless noted, calls follow the shape of the dose curve; as a rule, active = well fitted curve in the direction sought with a large enough effect in the repeat runs; inconclusive = weak or mixed curves; inactive = no such curve, though single readings can be large; an effect the other way counts as inactive or inconclusive.
% is scaled to controls: 0 for no effect and ±100 for the full control effect.

`CCCCCCCC/C=C\CCCCCCCC(=O)OCC`: the Potency result in [1], in experiment [2], in experiment [3], in [4], in experiment [6] and in experiment [7] was “inactive” in each case. Besides, the Potency entry in experiment [8], in experiment [9], in experiment [10], in experiment [11], in [12] and in [14] was “inactive” in each case. The Potency result in [15], in experiment [16], in [17] and in [18] was “inactive” throughout. Further, the activity change, positive = activation in experiment [5] is -11.5%. For the same molecule, the max response in experiment [13] was 4.58%.
`CCCCC(CC)COC(=O)CCCCCCCCC(=O)OCC(CC)CCCC` (centres undefined): the Potency result in experiment [1], in [2], in experiment [3], in experiment [4], in [6] and in experiment [7] was “inactive” throughout. Also, the Potency result in experiment [8], in experiment [9], in experiment [11], in experiment [12], in experiment [19] and in [15] was “inactive” in each case. Also, the Potency entry in [16], in [17] and in [18] was “inactive” each time. Further, the activity change, positive = activation in experiment [5] was 1.57%. For the same molecule, the max response in [13] was 1.51%.
`COc1cccc(N(C)C(=S)Oc2ccc3c(c2)CCCC3)n1`: the Potency result in experiment [1], in experiment [20], in experiment [6], in experiment [7], in [9] and in experiment [11] was “inactive” throughout. The Potency result in experiment [12], in experiment [19], in [14], in [15], in experiment [16] and in [17] was “inactive” throughout. The Potency result in experiment [18] was “inactive”. Besides, the max response in [13] is -20.4%.
For `C1CCCNCCC1`, the Potency result in experiment [1], in experiment [2], in [3], in experiment [4], in experiment [6] and in experiment [7] was “inactive” each time. Further, the Potency entry in [8], in experiment [9], in experiment [10], in experiment [11], in experiment [19] and in experiment [14] was “inactive” each time. The Potency entry in experiment [15], in experiment [16], in experiment [17] and in experiment [18] was “inactive” each time. For the same molecule, the activity change, positive = activation in [5] was -2.25%. Besides, the max response in experiment [13] is -5.84%.
For the molecule `O=C(O)C(S)C(S)C(=O)O` (centres undefined), the Potency entry in [1], in experiment [2], in [3], in experiment [6], in experiment [7] and in experiment [8] was “inactive” throughout. Also, the Potency result in [9], in experiment [10], in experiment [12], in experiment [14], in experiment [15] and in experiment [16] was “inactive” throughout. Also, the Potency result in experiment [17] and in [18] was “inactive” each time. Besides, the max response in experiment [13] is 3.09%.
As for `COc1cc(Cl)ccc1Oc1ccc(Cl)cc1Cl`, the Potency result in experiment [1], in [2], in experiment [4], in [6], in experiment [7] and in [8] was “inactive” in each case. Besides, the Potency result in experiment [9], in [10], in [12], in experiment [19], in experiment [14] and in [15] was “inactive” in each case. For the same molecule, the Potency result in [16], in experiment [17] and in [18] was “inactive” throughout. Besides, the Potency in [3] was 97.9 µM (active). In [13], the max response was -24.6%.
Consider `CCOc1ccc(N)c([N+](=O)[O-])c1`, for which the Potency result in [1], in experiment [2], in [3], in experiment [4], in experiment [6] and in experiment [8] was “inactive” each time. Besides, the Potency entry in experiment [9], in experiment [10], in experiment [12], in [19], in experiment [15] and in [16] was “inactive” each time. Moreover, the Potency result in [17] and in experiment [18] was “inactive” each time. Besides, the activity change, positive = activation in [5] is -0.453%.
